Compound activity deposited in PubChem by National Center for Advancing Translational Sciences (NCATS).
JMJD2A Tudor: inhibitors of human JMJD2A Tudor domain | AlphaScreen JMJD2A-Tudor / H3K4me3 peptide binding | Potency, µM (doses to about 114 µM), without a hit: at the highest dose activity change, negative = inhibition, usual class: inhibitors | O75164 | 390,000 compounds, 4.4% hits; also: potency is read from the fitted curve at half-maximal effect; % is scaled to controls: 0 for no effect and ±100 for the full control effect; nearly all actives have a fitted effect of over 50% in size
HP1b chromo inh: HP1-beta chromodomain-methylated histone interaction inhibition; P83916; AlphaScreen HP1-beta / biotin-H3K9me3 peptide binding; Potency, µM (highest dose often 114 µM), for inactives: top-dose activity change, negative = inhibition, usual class: inhibitors; 390,000 compounds, 0.56% hits; AID 540317; also: potency is read from the fitted curve at half-maximal effect; nearly all actives have a fitted effect of over 70% in size
Target sequence (P83916 whole entry, looked up): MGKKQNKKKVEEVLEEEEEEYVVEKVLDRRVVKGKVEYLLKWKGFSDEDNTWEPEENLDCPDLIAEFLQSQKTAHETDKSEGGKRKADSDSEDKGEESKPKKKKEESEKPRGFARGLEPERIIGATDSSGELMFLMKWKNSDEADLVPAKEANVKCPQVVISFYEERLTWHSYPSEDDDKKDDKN
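HP1-beta protein (50 nM final) preincubated 30 min at room temperature with biotinylated H3(1-18)K9me3 peptide (50 nM) in PBS pH 7.4, 0.01% Tween-20, then compound added for 30 min. AlphaScreen streptavidin donor/nickel chelate acceptor beads (10 ug/mL final), 30 min dark, luminescence read.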
PI5P4K alpha inh: PI5P4K alpha (human) kinase inhibition | 330,000 compounds, 1.2% hits | max response, % | P48426 | PI5P4Kalpha enzyme, ADP-Glo luminescence, 60 min; stronger effect = lower value | AID 652105; active = max response of -50% or lower; inconclusive = between -30% and -50%; inactive = -30% or higher; also: value at the top dose of about 77 µM; % is scaled to controls: 0 for no effect and ±100 for the full control effect
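Controls without substrate or without enzyme flank wells where PI5P4Kalpha converts substrate using 5 microM ATP (final). Incubation lasts 60 minutes at room temperature; ADP formed is read by ADP-Glo luminescence.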
BAZ2B block: inhibitors of human BAZ2B bromodomain. Potency, µM (series often up to 114 µM), without a hit: at the top dose activity change, negative = inhibition, actives largely listed as inhibitors. 360,000 compounds, 4.4% hits. AlphaScreen BAZ2B-H3K14Ac peptide displacement. Q9UIF8; also: potency is read from the fitted curve at half-maximal effect; % is scaled to controls: 0 for no effect and ±100 for the full control effect; nearly all actives have a fitted effect of over 60% in size
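AlphaScreen displacement of biotin-H3(5-23)K14Ac peptide (50 nM final) from BAZ2B (50 nM final) in PBS pH 7.4, 0.01% Tween-20; complex preformed 30 min RT, then compounds (top 110 uM) 30 min RT, beads 20 min dark.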
PLK1 PBD block: blocks phosphopeptide binding to human PLK1 polo-box domain; P53350; Plk1 PBD binding of FITC phosphopeptide, fluorescence polarization; Potency, µM, inactives show max response, negative = inhibition, usual class: inhibitors; 360,000 compounds, 2.8% hits; AID 720504; also: potency is read from the fitted curve at half-maximal effect; series mostly up to about 57 µM; % is scaled to controls: 0 for no effect and ±100 for the full control effect; nearly all actives have a fitted effect of over 65% in size
G9a block: blocks human histone lysine methyltransferase G9a; Q96KQ7; G9a H3K9 monomethylation, AlphaScreen, 2 h; Potency, µM (titrated, usually from 102 µM), without a hit: top-dose activity, negative = inhibition, usual class: inhibitors; 350,000 compounds, 8.8% hits; AID 504332; also: potency is read from the fitted curve at half-maximal effect; % is scaled to controls: 0 for no effect and ±100 for the full control effect; nearly all actives have a fitted effect of over 75% in size
Target sequence (Q96KQ7 913-1193 limits assumed): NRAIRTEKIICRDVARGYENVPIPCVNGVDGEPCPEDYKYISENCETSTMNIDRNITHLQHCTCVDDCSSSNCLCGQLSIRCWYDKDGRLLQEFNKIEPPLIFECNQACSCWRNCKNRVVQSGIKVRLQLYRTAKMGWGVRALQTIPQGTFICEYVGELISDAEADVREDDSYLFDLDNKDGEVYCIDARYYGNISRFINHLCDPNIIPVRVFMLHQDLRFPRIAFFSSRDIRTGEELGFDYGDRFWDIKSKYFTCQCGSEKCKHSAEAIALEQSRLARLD
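G9a (20 nM) preincubated 15 min RT with compounds, then 500 nM biotinylated H3K9 peptide and 20 uM SAM added; 2 h RT reaction. Monomethyl-H3K9 product detected by AlphaScreen with anti-H3K9me1 antibody, streptavidin donor and anti-rabbit IgG acceptor beads.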
An asterisk follows results filed as active; ? = inconclusive; · = no result given; [ ] = remark or other dose. A selection: hits, their analogues and other compounds. The true share with any hit is near 12%. Unless noted, calls follow the shape of the dose curve; as a rule, active = well fitted curve in the direction sought with a large enough effect; inconclusive = small, poorly fitted or top-dose-only effect, or another doubt; inactive = no such curve, though single readings can be large; an effect the other way counts as inactive or inconclusive.

SMILES	JMJD2A Tudor	HP1b chromo inh	PI5P4K alpha inh	BAZ2B block	PLK1 PBD block	G9a block
CC(C(=O)NC1CC1)c1ncc(C(F)(F)F)cc1Cl (stereo not drawn)	-1%	30%	-5	0%	-4%	19%[59 µM]
Cc1ccc(NC(=O)c2cc(CN3CCOCC3)on2)cc1Cl	-6%	-1%	·	-6%	·	1%[59 µM]
O=C1CSC(=S)N1N=Cc1cccc2ccccc12	?	-33%	?	·	-20%	·
Cc1ccc2nc(NC(=O)COC(=O)CSc3nc(C)cc(C)n3)sc2c1	-13%	34%	·	-37%	-17%	45µM*
CC(C)(C)C(=O)N1CCN(c2ccc([N+](=O)[O-])cc2-n2cccc2)CC1	-28%	-36%	5	?	-10%	-40%
OC1CCCN(Cc2cccc3ccccc23)C1 (stereo not drawn)	7%	29%	1	3%	1%	-9%[59 µM]
CCOC(=O)c1ccc(NC(=S)N(CCCN2CCCC2)Cc2ccco2)cc1	-25%	-2%	17	-35%	0%	56µM*
O=C(NC(=S)Nc1ccccc1N1CCCC1)c1ccc([N+](=O)[O-])cc1	25µM*	22µM*	4	11µM*	-14%	11µM*
Cc1ccc2nc(-c3ccccn3)c(NC3CCCC3)n2c1	45µM*	?	-8	-9%	-14%	-43%
C=CCC(CC=C)(CNC(=O)C(=O)Nc1cccc(C(F)(F)F)c1)c1ccccc1	0%	53%	·	6%	·	39%[59 µM]
COc1ccccc1-n1c(SCC(=O)O)nc2c(sc(=S)n2-c2ccccc2C)c1=O	-4%	26%	0	-1%	-15%	5%
O=C(NCc1ccc(Cl)cc1)c1cnc2sc(N3CCCCCC3)nn2c1=O	-17%	-13%	·	-3%	·	12%[59 µM]
CC(=O)c1ccc(OC(C)c2nc3ccccc3s2)cc1 (stereo not drawn)	44%	54%	1	28%	-2%	41%
Cc1ccccc1C(=O)Nc1nnc(-c2ccc(F)cc2)o1	-18%	53%	-4	?	4%	-12%
CCC(=O)Nc1ccc2c(c1)ncn2-c1ccccc1OC	-23%	24%	3	14%	-11%	45µM*
Cc1cc(C)cc(NC(=O)c2ncn(-c3ccccc3)n2)c1	-7%	21%	·	-13%	·	-9%[59 µM]
CCOC(=O)c1c(NC(=O)c2cc(C(C)C)on2)sc(C)c1C	15%	-1%	·	-4%	·	20µM*
C=CCN(C(=O)CCC(=O)Nc1cc(C)on1)C(C(=O)NC1CCCC1)c1ccc(CC)cc1 (stereo not drawn)	?	-5%	-7	2%	27µM*	12%
CC(/C=C/C=C(\C)C(=O)O[C@@H]1O[C@H](CO[C@@H]2O[C@H](CO)[C@@H](O)[C@H](O)[C@H]2O)[C@@H](O)[C@H](O)[C@H]1O)=C\C=C\C=C(C)\C=C\C=C(/C)C(=O)O[C@@H]1O[C@H](CO[C@@H]2O[C@H](CO)[C@@H](O)[C@H](O)[C@H]2O)[C@@H](O)[C@H](O)[C@H]1O	·	·	·	·	·	18µM*
Cc1cccc(C)c1-n1nnnc1C1(C)CCC(=O)N1c1ccc(N2CCOCC2)cc1 (stereo not drawn)	·	·	1	·	-23%	·
Cc1nn(-c2ccccc2)c(N)c1-c1ccccc1	-16%	32%	2	-14%	-5%	1%
COc1ccc(OC)c(NC2c3ccccc3C(=O)N2c2cccnc2)c1 (stereo not drawn)	-33%	44%	-1	-14%	-1%	50µM*
Cc1ccc(C(=O)n2nc(C)c(S(=O)(=O)N3CCCCCC3)c2C)cc1	56%	68%[57 µM]	·	54%	·	16%[59 µM]
C/C(CC1(O)/C(=N/O)CCc2nonc21)=N\O (stereo not drawn)	16µM*	15%	1	4%	1%	40µM*
CCC(=O)N1c2ccccc2CC1C(=O)NCc1ccc(N(C)C)cc1 (stereo not drawn)	-7%	13%	·	-15%	·	?
CCOCCSc1c(C)cnc2c1c(=O)n(C)c(=O)n2C	-15%	13%	·	-3%	·	13µM*
CC1=C(C(=O)N(C(C)C)C(C)C)CC(CC(=O)NCc2ccco2)C(=O)N1Cc1ccc(C(C)(C)C)cc1 (stereo not drawn)	·	·	9	·	-4%	·
COc1ccccc1CNC(=O)C(=O)NCC(c1cccnc1)N1CCN(c2ccccc2)CC1 (stereo not drawn)	-20%	10%	·	-7%	·	-6%[59 µM]
Cc1ccc(S(=O)(=O)c2cc(Nc3ccccc3)ccc2O)cc1	?	-11%	-6	50µM*	-30%	17%[2.33 µM]
O=[N+]([O-])c1cc([N+](=O)[O-])c2cc3ccccc3nc2c1	-30%	11%[57 µM]	-25	?	0.42µM*	?
